The nature of test [1]: CCTE_Shafer_MEA_acute_spike_number: CCTE's Neural Acute Assay for Total Number of Spikes, Shafer Lab (AID 2284008).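 As to AC50: curve fitted for decrease in spike count so AC50 reflects inhibitors.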 Summed up:
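Rat cortical cultures, DIV 13/15, 37 C. 40 min baseline rec, cpd 0.03-40 uM, 40 min post-dose rec. Band-pass 300-5000 Hz, spike threshold 8x rms; % change in spike count per well, DMSO neg ctrl, loss-of-signal fit.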

Test [2] is described as follows: CCTE_Shafer_MEA_acute_firing_rate_mean: CCTE's Neural Acute Assay for Mean Firing Rate, Shafer Lab (AID 2284009).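 Also: analyzed for loss of signal so actives lower firing rate relative to DMSO.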 An outline of the steps:
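Percent change in well-mean firing rate was derived from extracellular spikes detected at 8x rms noise (300-5000 Hz band-pass) before and after a 40-min compound exposure. Cultures were primary rat cortical neurons, tested at 0.03-40 uM.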

Test [3] in a line: CCTE_Harrill_HTTr_Viability_MCF7: CCTE's 6-hour Cell Viability Assessment for the High-Throughput Transcriptomics (HTTr) Platform, in MCF-7 cells cultured in DMEM + 10% fetal bovine serum, Harrill Lab (AID 2284010). Summed up:
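Viability measured through PI dye exclusion by high-content imaging at 6 h post-dosing.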

Test [4] is described as follows: CCTE_Harrill_HTTr_Apoptosis_MCF7: CCTE's 6-hour Apoptosis Assessment for the High-Throughput Transcriptomics (HTTr) Platform, in MCF-7 cells cultured in DMEM + 10% fetal bovine serum, Harrill Lab (AID 2284011). Summed up: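 Read-out: CellEvent Caspase 3/7 Green signal by high content imaging, gain-of-signal indicating apoptosis. MCF-7 cells, DMEM + 10% FBS, eight-point dilution series, 6 h exposure. Curves fitted bidirectionally relative to DMSO negative control.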

A short description of test [5]: CCTE_Harrill_HTTr_CellCount_MCF7: CCTE's Cell Proliferation Assessment for the High-Throughput Transcriptomics (HTTr) Platform, Harrill Lab (AID 2284012; active = hit-call score of the fitted dose curve at least 0.9, where 1 is the maximum;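 also: count of Hoechst-stained nuclei per well by high-content imaging in MCF-7 cells; cells exposed to compound for six hours; intended direction is loss of nuclei count meaning fewer cells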). Summed up:
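Nuclei counting (Hoechst, high content imaging) in MCF-7 after a 6 h treatment at eight concentrations. Activity fitted bidirectionally, DMSO as negative control.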

The nature of test [6]: CCTE_Shafer_MEA_acute_burst_number: CCTE's Neural Acute Assay for Single-Electrode Bursts, Shafer Lab (AID 2284013). An outline of the steps: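 Spontaneous network activity of primary rat cortical neurons was recorded extracellularly on microelectrode arrays at 37 C, with 40-min periods before and during exposure to 0.03-40 uM compound on DIV 13 or 15.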
Test [7] in a line: CCTE_Shafer_MEA_acute_burst_duration_mean: CCTE's Neural Acute Assay for Mean Burst Duration, Shafer Lab (AID 2284014).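 Also: hits are decreases in mean burst duration relative to DMSO controls.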 An outline of the steps: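 Read-out is the per-well percent change in mean burst duration (first to last spike within a single-electrode burst) between 40-min recordings before and after compound. Cultures were primary rat cortical neurons on MEAs, dosed at 0.03-40 uM on DIV 13 or 15.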

Test [8] can be described thus: CCTE_Shafer_MEA_acute_per_burst_spike_number_mean: CCTE's Neural Acute Assay for Average Number of Spikes Per Burst, Shafer Lab (AID 2284015).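 Also: hits are decreases in mean spikes per burst versus baseline.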 An outline of the steps:
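Primary rat cortical neurons on 48-well MEA plates, treated on DIV 13 or 15 at 0.03-40 uM. Spontaneous activity recorded 40 min before and 40 min after compound at 37 C; percent change in mean spikes per single-electrode burst per well, fitted in the loss direction versus DMSO.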

The nature of test [9]: CCTE_Shafer_MEA_acute_interburst_interval_mean: CCTE's Neural Acute Assay for Mean Interburst Interval, Shafer Lab (AID 2284016).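 Also: percent change of mean interburst interval versus each well's own pre-dose baseline; curves fitted for decrease in interburst interval relative to DMSO.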 An outline of the steps:
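Primary rat cortical neurons on 16-electrode MEA wells were recorded 40 min at baseline on DIV 13 or 15, then 40 min after compound (0.03-40 uM), at 37 C. Value is percent change in mean interburst interval per well, DMSO as negative control.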

The nature of test [10]: CCTE_Simmons_MITO_inhib_resp_rate: CCTE's HepG2 Seahorse XF Respirometric Screening Assay at Inhibited Respiratory State [full ETC block], Simmons Lab (AID 2284006). The note with it: actives raise or lower the signal. Summed up: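 Inhibited respiration was taken as HepG2 oxygen consumption after rotenone/antimycin A, which followed test-compound and FCCP injections. Chemicals were tested at seven final concentrations from 125 nM to 100 uM. Activity was fitted bidirectionally relative to DMSO.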

Test [11] in a line: CCTE_Simmons_MITO_viability: CellTiter-Glo Viability Assessment for CCTE's HepG2 Seahorse XF Respirometric Screening Assay [post-hoc], Simmons Lab (AID 2284007; active = hit-call score of the fitted dose curve at least 0.9, where 1 is the maximum). An outline of the steps:
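HepG2 cells; test chemical 7 conc. (125 nM–100 uM final) × 90 min; then luminescent ATP detection. DMSO vehicle. Positive control dichlone, 8 conc. from 10 nM to 100 uM final. Loss-of-signal endpoint.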
On the technique in general: ATP-based viability assays read luminescence as a measure of living cells.

SMILES strings stand for the structures. Inconclusive results are not listed. Calls of active or inactive are those of the source. The calls were made as follows, unless noted: active = hit-call score of the fitted dose curve at least 0.9, where 1 is the maximum; inactive = score below 0.9.

With `CC(C)(C)[C@@H](O)[C@@H](Cc1ccc(Cl)cc1)n1cncn1`, the compound was called inactive in test [1], in [2], in test [3], in [4], in test [5] and in test [6]. The outcome in test [8] and in [9] was inactive. Also, the AC50 (in general, the midpoint of the concentration-response curve, whichever way the signal moves) in [7] was 25100 nM (active).

With `CCCCCCC(C)OC(=O)COc1nc(F)c(Cl)c(N)c1Cl` (centres undefined), the outcome in test [3] and in [4] was inactive.

As for `O=C(Nc1ccc([N+](=O)[O-])cc1Cl)c1cc(Cl)ccc1O`, the concentration at half-maximal activity (AC50) was 1360 nM (active) in test [10]; 115 nM (active) in [1]; 114 nM (active) in test [2]; 94.4 nM (active) in [6]; 621 nM (active) in [7]; 292 nM (active) in test [8]. Moreover, the AC50 in test [9] is 183 nM (active). Moreover, the outcome in test [3] and in test [4] was inactive.

For `CCN(Cc1c(F)cccc1Cl)c1c([N+](=O)[O-])cc(C(F)(F)F)cc1[N+](=O)[O-]`, the outcome in [3] and in [4] was inactive.

In the case of `CCC(O)=C1C(=O)CC(C(=O)O)CC1=O` (centres undefined), the result in test [3] and in test [4] was inactive.

Regarding `CCCN(CCC)c1c([N+](=O)[O-])cc(C(F)(F)F)c(N)c1[N+](=O)[O-]`, the call in test [1], in test [2], in [4], in test [5], in test [6] and in [7] was inactive. Moreover, the result in test [8] and in [9] was inactive. In addition, the half-maximal activity concentration (AC50) in test [3] was 68100 nM (active).

Take `C#CCOC(=O)[C@@H](C)Oc1ccc(Oc2ncc(Cl)cc2F)cc1`: the result in [1], in test [2], in [3], in [4], in test [6] and in test [7] was inactive. For the same compound, the compound was called inactive in [8] and in [9].

In the case of `COc1c(Cl)ccc(Cl)c1C(=O)O`, the outcome in test [3] and in test [4] was inactive.

With `CCCCOC(=O)[C@@H](C)Oc1ccc(Oc2ccc(C(F)(F)F)cn2)cc1`, the call in test [10], in test [11], in [3], in test [4] and in test [5] was inactive.

As for `COC(=O)c1ccccc1C(=O)O`, the call in [1], in [2], in [3], in test [4], in test [5] and in [6] was inactive. In addition, the call in [7], in test [8] and in test [9] was inactive.

For `CCNc1nc(N)nc(Cl)n1`, the call in test [1], in test [2], in test [3], in test [4], in test [6] and in [7] was inactive. Besides, the call in test [8] and in [9] was inactive.

On to `CCCCCOC(=O)COc1cc(N2C(=O)C3=C(CCCC3)C2=O)c(F)cc1Cl`, for which the outcome in [3], in test [4] and in test [5] was inactive.

With `Oc1ccc(C(c2ccc(O)cc2)C(Cl)(Cl)Cl)cc1`, the compound was called inactive in test [10], in test [3], in test [4], in test [5], in test [7] and in [8]. Further, the AC50 in test [1] is 4040 nM (active); in test [2], 4040 nM (active); in [6], 2220 nM (active); in test [9], 7400 nM (active).

As to `CCCOC(=O)NCCCN(C)C`, the outcome in [3] and in test [4] was inactive.

In the case of `OB(O)O`, the outcome in test [1], in test [2], in test [3], in test [4], in test [5] and in [6] was inactive. In addition, the compound was classed as inactive in [7], in [8] and in [9].

These data come from PubChem BioAssay (EPA / NIEHS).
